Source: PubChem BioAssay (NCATS)
Results filed as inconclusive are left out. Activity calls are given as the source filed them. Unless noted, calls come from the whole dose curve; as a rule, active = well fitted curve in the direction sought with a large enough effect; inconclusive = small, poorly fitted or top-dose-only effect, or another doubt; inactive = no such curve, though single readings can be large; an effect the other way counts as inactive or inconclusive.

How the values were obtained:
[1] = biological target: Lysosomal acid glucosylceramidase (Homo sapiens) (UniProt P04062); test: Glucocerebrosidase-p2 (AID 348; in the data active = potency below about 10 µM; note: potency is the fitted concentration of half-maximal effect); conditions: purified GBA, blue fluorogenic substrate, 40 min
Sequence of Lysosomal acid glucosylceramidase (Homo sapiens) (P04062 whole entry, looked up): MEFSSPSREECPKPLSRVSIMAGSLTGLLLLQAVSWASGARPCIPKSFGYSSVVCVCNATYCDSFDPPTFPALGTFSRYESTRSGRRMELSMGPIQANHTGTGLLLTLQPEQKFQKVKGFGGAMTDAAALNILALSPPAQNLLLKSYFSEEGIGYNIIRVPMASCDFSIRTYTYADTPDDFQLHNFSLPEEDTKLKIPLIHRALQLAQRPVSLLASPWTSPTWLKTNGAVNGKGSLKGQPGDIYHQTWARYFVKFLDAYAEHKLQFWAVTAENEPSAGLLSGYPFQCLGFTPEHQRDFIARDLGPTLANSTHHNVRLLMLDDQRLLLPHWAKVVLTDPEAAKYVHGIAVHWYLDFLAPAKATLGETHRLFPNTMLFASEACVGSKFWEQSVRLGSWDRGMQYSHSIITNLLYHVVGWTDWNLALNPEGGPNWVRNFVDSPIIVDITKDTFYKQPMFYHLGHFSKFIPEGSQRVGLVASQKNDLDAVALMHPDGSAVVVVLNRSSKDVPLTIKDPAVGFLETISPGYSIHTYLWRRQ
Procedure, shortened: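 Compounds titrated from 0.6 nM upwards against 0.2 nM enzyme in pH 5.9 citric acid/KH2PO4, taurocholate, tween-20; blue fluorogenic substrate 80 uM, 40 min room temperature, stopped and read Ex 365/Em 440 for AC50.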

[2] = AP1 Signaling Pathway (AID 357; active = well fitted curve in either direction with a large enough effect, not every such curve was filed as active; note: % is set by controls: 0 for no effect and ±100 for the full control effect); conditions: ME-180 AP-1-bla reporter, EGF-induced, beta-lactamase ratio, 5 h; at 7.69 µM (top of the series) unless noted
Procedure, shortened: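 AP-1-bla ME-180 cells with beta-lactamase reporter under AP-1 response element, stimulated with EC50 EGF; compounds titrated, 5 hours at 37 degrees Celsius. CCF4 read at 460/530 nm ratio; positive and negative modulators judged by AC50.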

[3] = biological target: Cytochrome P450 1A2 (Homo sapiens) (UniProt P05177); test: p450-cyp1a2 (AID 410; calls by dose curve; note: potency is the fitted concentration of half-maximal effect)
Sequence of Cytochrome P450 1A2 (Homo sapiens) (P05177 whole entry, looked up): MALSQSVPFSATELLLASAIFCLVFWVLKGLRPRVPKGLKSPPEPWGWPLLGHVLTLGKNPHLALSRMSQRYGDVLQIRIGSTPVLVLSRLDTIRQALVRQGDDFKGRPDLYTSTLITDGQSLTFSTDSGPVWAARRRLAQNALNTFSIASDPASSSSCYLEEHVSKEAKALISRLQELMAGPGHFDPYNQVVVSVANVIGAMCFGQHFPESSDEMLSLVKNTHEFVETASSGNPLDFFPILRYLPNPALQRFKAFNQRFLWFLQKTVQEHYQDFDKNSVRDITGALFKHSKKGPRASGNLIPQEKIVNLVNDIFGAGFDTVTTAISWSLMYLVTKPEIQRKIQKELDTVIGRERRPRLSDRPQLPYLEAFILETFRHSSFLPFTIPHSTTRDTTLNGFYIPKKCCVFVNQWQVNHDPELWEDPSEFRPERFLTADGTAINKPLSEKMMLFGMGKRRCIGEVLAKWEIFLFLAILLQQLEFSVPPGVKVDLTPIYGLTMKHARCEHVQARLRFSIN
Procedure, shortened: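 Luminescent readout of luciferin formed from Luciferin-ME by human CYP1A2; data normalized against complete inhibition by 57 uM furafylline. Enzyme 20nM, substrate 100uM at Km, 100mM KPO4 buffer, 60 min reaction at room temperature.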

[4] = NFAT Signaling Pathway (AID 444; active = well fitted curve in either direction with a large enough effect, not every such curve was filed as active;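 note: carbachol stimulus at about its EC50 of 1 µM final; % is set by controls: 0 for no effect and ±100 for the full control effect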); conditions: Jurkat NFAT-bla M1, carbachol, beta-lactamase ratio, 5 h; at 7.69 µM (top of the series) unless noted
Procedure, shortened: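 Read-out: CCF4 FRET ratio (460 nm/530 nm) after 1 h RT dye loading, used for %activity and AC50 from titration series. Cells: Jurkat NFAT-β-lactamase/M1 line, treated with compound plus 1 uM carbachol for 5 h, 37 °C.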

[5] = Stat Signaling Pathway (AID 446; active = well fitted curve in either direction with a large enough effect, not every such curve was filed as active;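 note: ME-180 cervical cancer cells given 40 pM IL-6 alongside compound; SIE-controlled beta-lactamase reporter measured as 460/530 nm FRET emission ratio; % is set by controls: 0 for no effect and ±100 for the full control effect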); conditions: ME-180 SIE beta-lactamase reporter, IL-6 stimulated, 5 h; at 7.69 µM (top of the series) unless noted
Procedure, shortened: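 ME-180 SIE-bla cells; overnight plating; cpd + IL-6 40 pM, 5 h, 37 C; LiveBLAzer 2.5 h RT; 460/530 nm emission ratio. Normalized to 300 pM IL-6 and 125 nM JAK inhibitor controls.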

[6] = biological target: Glucocorticoid receptor (Homo sapiens) (UniProt P04150); test: GR-GFP Redistribution (AID 450;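 active = compounds whose dose series gives a full or clear partial fitted curve of increased nuclear translocation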; note: potency is the fitted concentration of half-maximal effect); conditions: U2OS GR-GFP nuclear translocation, laser cytometry, 2 h
Sequence of Glucocorticoid receptor (Homo sapiens) (P04150 whole entry, looked up, the tested form may be a part): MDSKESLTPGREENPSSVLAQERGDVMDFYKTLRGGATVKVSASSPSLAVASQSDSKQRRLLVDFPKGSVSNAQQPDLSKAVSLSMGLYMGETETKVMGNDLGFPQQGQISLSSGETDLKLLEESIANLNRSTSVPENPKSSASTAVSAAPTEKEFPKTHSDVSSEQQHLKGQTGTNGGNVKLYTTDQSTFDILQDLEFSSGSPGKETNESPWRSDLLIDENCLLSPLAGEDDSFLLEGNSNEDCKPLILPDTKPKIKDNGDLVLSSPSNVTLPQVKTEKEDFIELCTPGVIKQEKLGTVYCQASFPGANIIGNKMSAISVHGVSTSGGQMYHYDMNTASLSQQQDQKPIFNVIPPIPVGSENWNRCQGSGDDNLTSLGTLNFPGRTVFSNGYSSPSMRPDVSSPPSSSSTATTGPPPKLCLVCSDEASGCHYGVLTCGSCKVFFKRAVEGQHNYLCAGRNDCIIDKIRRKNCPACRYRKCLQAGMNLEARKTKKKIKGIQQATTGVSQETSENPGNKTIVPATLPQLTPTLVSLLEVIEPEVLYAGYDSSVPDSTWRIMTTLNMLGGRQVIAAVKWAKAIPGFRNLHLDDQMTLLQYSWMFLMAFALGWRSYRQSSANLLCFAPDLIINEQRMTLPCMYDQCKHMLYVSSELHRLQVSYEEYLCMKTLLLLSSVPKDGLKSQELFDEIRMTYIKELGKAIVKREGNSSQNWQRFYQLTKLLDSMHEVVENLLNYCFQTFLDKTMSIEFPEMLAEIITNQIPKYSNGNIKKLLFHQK

[7] = biological target: Glucocorticoid receptor (Homo sapiens) (UniProt P04150); test: GR-EFC Redistribution (AID 451; calls by dose curve; note: potency is the fitted concentration of half-maximal effect); conditions: CHO-K1 GR-EFC translocation, beta-gal luminescence, 2 h
Procedure, shortened: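 Translocation of GR-ED fusion to nuclear EA restores b-gal, read by luminescence after 1 h room-temperature detection. Engineered CHO-K1 biosensor cells, 1,000/well, exposed 2 h at 37 C to titrations up to 46 uM final.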

[8] = biological target: Mitogen-activated protein kinase 10 (Mus musculus) (UniProt Q61831); test: JNK3 AlphaScreen Assay (AID 530; active = well fitted curve in either direction with a large enough effect, not every such curve was filed as active;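 note: kinase came from lysate of stimulated human HepG2 cells; signal reports phosphorylation of biotinylated GST-cJun 1-79 at Ser73 with 10 µM ATP; % is set by controls: 0 for no effect and ±100 for the full control effect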)
Procedure, shortened: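 Compound titrations were preincubated 15 minutes at room temperature with substrate, antibody and pre-activated JNK3-containing HepG2 lysate. Reactions were started with 10 uM ATP and stopped with EDTA-containing bead buffer for AlphaScreen detection.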

[9] = biological target: 3',5'-cyclic-AMP phosphodiesterase 4B (Homo sapiens) (UniProt Q07343); test: qHTS Assay for Inhibitors of PDE-IV (AID 607; active = well fitted activation curve with a large enough effect in the main read-out, with a control signal flat, not every such curve was filed as active; note: % of control where 0% means no effect)
Sequence of 3',5'-cyclic-AMP phosphodiesterase 4B (Homo sapiens) (Q07343 whole entry, looked up): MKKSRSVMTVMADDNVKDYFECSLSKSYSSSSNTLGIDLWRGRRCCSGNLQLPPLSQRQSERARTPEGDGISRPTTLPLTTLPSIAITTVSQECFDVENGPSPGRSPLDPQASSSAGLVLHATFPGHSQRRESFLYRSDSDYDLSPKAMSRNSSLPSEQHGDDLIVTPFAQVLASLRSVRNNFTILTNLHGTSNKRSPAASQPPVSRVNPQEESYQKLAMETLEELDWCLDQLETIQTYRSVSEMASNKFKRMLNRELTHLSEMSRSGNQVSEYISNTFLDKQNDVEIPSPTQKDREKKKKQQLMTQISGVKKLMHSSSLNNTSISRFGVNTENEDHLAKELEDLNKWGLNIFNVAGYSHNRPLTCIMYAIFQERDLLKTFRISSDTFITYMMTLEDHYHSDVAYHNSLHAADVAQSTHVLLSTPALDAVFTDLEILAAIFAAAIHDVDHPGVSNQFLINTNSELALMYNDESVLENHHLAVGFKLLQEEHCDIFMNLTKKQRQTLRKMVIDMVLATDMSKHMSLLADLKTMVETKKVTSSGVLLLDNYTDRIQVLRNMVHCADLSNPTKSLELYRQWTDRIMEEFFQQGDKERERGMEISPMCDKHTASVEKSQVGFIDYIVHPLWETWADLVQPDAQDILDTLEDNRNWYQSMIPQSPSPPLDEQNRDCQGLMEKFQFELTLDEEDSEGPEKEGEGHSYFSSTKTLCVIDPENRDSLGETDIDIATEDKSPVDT
Procedure, shortened: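 ACTOne HEK293 cells carry a modified cAMP-gated CNG channel and express endogenous PDE4; plated 1000 cells/well, compounds up to 22.9 uM final. Membrane-potential dye fluorescence (ex 535/em 590) was read; parental cells received 10 uM forskolin + 100 uM RO 20-1724.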

[10] = qHTS Assay for Lipid Storage Modulators (AID 1519; calls by dose curve); conditions: Drosophila S3 cells, BODIPY lipid droplet/cell ratio, laser cytometry, cells loaded with oleic acid; for activity change, negative = inhibition: at 57.5 µM (top of the series)
Procedure, shortened: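 Cells seeded at 5,000 per well were treated with compounds over a concentration series and loaded with oleic acid (400 uM, as added). Lipid droplet fluorescence (488 nm excitation, 500-530 nm channel) was read by laser-scanning cytometry and normalized to 20 uM Triacsin C.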

[11] = biological target: Dual specificity protein kinase CLK4 (Homo sapiens) (UniProt Q9HAZ1); test: qHTS Assay for Inhibitors of CDC-like Kinase 4 (Kinase-Glo Assay) (AID 1770); note: % is set by controls: 0 for no effect and ±100 for the full control effect; nearly all actives have a fitted effect of over 65% in size
Sequence of Dual specificity protein kinase CLK4 (Homo sapiens) (Q9HAZ1 whole entry, looked up): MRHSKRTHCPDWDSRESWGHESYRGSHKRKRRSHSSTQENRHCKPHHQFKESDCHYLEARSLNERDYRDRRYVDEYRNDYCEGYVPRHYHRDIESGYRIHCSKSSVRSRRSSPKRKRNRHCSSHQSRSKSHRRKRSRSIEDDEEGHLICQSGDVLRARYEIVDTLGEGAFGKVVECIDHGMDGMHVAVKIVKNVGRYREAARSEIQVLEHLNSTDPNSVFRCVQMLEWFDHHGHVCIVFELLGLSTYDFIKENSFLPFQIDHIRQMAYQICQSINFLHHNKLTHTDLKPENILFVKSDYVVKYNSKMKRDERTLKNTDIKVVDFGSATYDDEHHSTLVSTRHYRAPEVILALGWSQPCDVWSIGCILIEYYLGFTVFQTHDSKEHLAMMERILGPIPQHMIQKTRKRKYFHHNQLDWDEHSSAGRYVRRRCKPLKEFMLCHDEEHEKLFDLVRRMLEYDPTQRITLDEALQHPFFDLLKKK
Procedure, shortened: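 Inhibition was judged from remaining ATP, measured by Ultra-Glo luciferase bioluminescence after Clk4 (25 nM) had acted on RS peptide at 1 uM ATP for 4.5 hours, room temperature.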

[12] = biological target: Dual specificity protein kinase CLK4 (Homo sapiens) (UniProt Q9HAZ1); test: qHTS Assay for Inhibitors of CDC-like Kinase 4 (ADP-Glo Assay) (AID 1771); note: % is set by controls: 0 for no effect and ±100 for the full control effect; nearly all actives have a fitted effect of over 70% in size
Procedure, shortened: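 Luminescence from ADP-Glo reports ADP produced by 25 nM Clk4 acting on 100 uM RS repeat peptide with 1 uM ATP over 1 hr at room temperature; residual ATP is depleted before ADP is converted to ATP for detection.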

[13] = biological target: Dual specificity protein kinase CLK4 (Homo sapiens) (UniProt Q9HAZ1); test: qHTS Assay for Inhibitors of CDC-like Kinase 4 (ADP-FP Assay) (AID 1795);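 note: recombinant human CLK4 phosphorylating RS repeat peptide at 1 µM ATP; % is set by controls: 0 for no effect and ±100 for the full control effect; nearly all actives have a fitted effect of over 60% in size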
Procedure, shortened: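 Inhibition of ADP formation by 6.25 nM Clk4 is measured using 1 uM ATP and 100 uM RS repeat peptide over one hour. Produced ADP displaces a fluorescent tracer from antibody, lowering polarization.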

[14] = biological target: Ubiquitin carboxyl-terminal hydrolase 1 (Homo sapiens) (UniProt O94782); test: Inhibitors of USP1/UAF1: Pilot qHTS (AID 504865); note: nearly all actives have a fitted effect of over 35% in size; note: potency is the fitted concentration of half-maximal effect
Sequence of Ubiquitin carboxyl-terminal hydrolase 1 (Homo sapiens) (O94782 whole entry, looked up): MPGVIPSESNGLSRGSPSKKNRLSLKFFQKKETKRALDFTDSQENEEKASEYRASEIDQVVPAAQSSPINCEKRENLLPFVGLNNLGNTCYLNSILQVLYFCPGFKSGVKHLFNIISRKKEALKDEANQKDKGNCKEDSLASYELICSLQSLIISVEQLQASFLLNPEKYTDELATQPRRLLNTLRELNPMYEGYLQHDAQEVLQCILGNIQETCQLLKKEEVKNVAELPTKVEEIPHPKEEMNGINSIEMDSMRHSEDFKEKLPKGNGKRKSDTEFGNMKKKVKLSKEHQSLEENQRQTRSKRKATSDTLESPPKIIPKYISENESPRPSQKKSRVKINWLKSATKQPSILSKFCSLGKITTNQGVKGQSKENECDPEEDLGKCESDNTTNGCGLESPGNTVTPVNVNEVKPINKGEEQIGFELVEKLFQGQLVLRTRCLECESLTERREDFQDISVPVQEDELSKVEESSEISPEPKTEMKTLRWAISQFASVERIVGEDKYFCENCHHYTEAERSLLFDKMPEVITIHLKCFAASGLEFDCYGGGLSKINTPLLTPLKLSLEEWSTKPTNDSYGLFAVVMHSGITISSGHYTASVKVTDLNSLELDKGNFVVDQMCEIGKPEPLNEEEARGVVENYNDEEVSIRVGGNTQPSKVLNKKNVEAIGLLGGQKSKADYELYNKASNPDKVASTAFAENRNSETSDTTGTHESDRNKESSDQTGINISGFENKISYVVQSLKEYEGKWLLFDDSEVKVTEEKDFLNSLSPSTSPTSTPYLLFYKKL
Procedure, shortened: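 Kinetic fluorescence assay: 1nM USP1/UAF1, 15 min compound preincubation, then 150nM Ub-Rho; 480/540 nm.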

[15] = Primary qHTS for small molecule stabilizers of the endoplasmic reticulum resident proteome: Secreted ER Calcium Modulated Protein (SERCaMP) assay (AID 1508630); note: % is set by controls: 0 for no effect and ±100 for the full control effect
Procedure, shortened: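 GLuc-SERCaMP-expressing SH-SY5Y cells, pretreated 16 h with compound, are challenged with thapsigargin to empty ER calcium stores; after 4 h, coelenterazine is added directly to the medium and luminescence is imaged.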

[16] = biological target: Cytochrome P450 3A4 (Homo sapiens) (UniProt P08684); test: qHTS Assay for Activators of Cytochrome P450 3A4 (AID 885); note: nearly all actives have a fitted effect of over 65% in size
Procedure, shortened: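 20nM CYP3A4 + 25uM Luciferin-PPXE (=KM), 200mM KPO4; cpd 10 min RT; NADPH regen, 60 min RT; stop w/ detection buffer, 20 min; luminescence. Normalized to 57 uM ketoconazole.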

[17] = biological target: Rap guanine nucleotide exchange factor 3 (Homo sapiens) (UniProt O95398); test: Confirmatory qHTS for antagonist of cAMP-regulated guanine nucleotide exchange factor 3 (EPAC1) (AID 1645880);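 note: plate controls were DMSO only for no effect and full effect of the ATA control for full effect; nearly all actives have a fitted effect of over 55% in size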
Sequence of Rap guanine nucleotide exchange factor 3 (Homo sapiens) (O95398 whole entry, looked up): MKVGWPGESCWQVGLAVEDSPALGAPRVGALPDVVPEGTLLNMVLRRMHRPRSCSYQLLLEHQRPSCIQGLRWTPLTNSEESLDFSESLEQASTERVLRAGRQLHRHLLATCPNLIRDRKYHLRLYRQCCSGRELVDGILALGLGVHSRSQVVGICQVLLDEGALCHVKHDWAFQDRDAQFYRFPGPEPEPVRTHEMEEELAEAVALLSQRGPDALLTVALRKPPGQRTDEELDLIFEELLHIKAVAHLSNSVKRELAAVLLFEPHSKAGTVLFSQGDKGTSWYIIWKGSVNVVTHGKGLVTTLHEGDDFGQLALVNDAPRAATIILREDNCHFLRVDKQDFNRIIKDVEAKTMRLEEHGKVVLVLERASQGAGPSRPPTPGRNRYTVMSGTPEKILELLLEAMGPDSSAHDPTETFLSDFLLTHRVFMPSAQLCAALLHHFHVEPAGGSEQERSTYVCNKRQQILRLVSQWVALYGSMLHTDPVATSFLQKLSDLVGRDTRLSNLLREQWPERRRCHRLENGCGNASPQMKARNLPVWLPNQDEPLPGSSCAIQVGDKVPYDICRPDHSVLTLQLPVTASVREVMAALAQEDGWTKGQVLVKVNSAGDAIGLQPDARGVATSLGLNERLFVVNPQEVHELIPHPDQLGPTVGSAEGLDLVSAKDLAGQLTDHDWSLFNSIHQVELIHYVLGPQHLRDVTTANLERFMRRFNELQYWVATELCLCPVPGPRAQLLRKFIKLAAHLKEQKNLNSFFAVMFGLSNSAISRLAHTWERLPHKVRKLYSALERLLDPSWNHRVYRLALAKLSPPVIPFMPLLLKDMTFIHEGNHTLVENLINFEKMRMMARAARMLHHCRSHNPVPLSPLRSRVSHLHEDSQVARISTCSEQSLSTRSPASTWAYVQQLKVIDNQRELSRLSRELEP
Procedure, shortened: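 Nucleotide exchange uses 100 nM EPAC1, 250 nM RAP1B-BODIPY-GDP and 50 uM GDP, with compounds in a concentration-titration series. After 5 min at room temperature, fluorescence (480 nm ex/540 nm em) is read every 5 min for 30 min. Data are normalized to control ATA and DMSO.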

[18] = biological target: Rap guanine nucleotide exchange factor 3 (Homo sapiens) (UniProt O95398); test: Confirmatory qHTS for agonist of cAMP-regulated guanine nucleotide exchange factor 3 (EPAC1) (AID 1645881);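 note: EPAC1 catalysed release of BODIPY-GDP from Rap1B seen as fluorescence loss; 100% = effect of cAMP agonist control; nearly all actives have a fitted effect of over 75% in size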
[19] = biological target: Rap guanine nucleotide exchange factor 4 (Homo sapiens) (UniProt Q8WZA2); test: Confirmatory qHTS for antagonist of cAMP-regulated guanine nucleotide exchange factor 4 (EPAC2) (AID 1645885); note: % is set by controls: 0 for no effect and ±100 for the full control effect; nearly all actives have a fitted effect of over 25% in size
[20] = measured here: cell count channel max response
[21] = measured here: lipid channel max response

O=c1c(-c2ccccc2)nc2cnc(N3CCOCC3)nc2n1C1CC1
active: Potency [3] 3.16 µM
inactive: Potency [1] > 11.4 µM | activity change, negative = inhibition [2] -9.27% | activity change, negative = inhibition [4] -1.33% | activity, negative = inhibition [5] -7.68% | Potency [6] > 9.22 µM | Potency [7] > 46 µM | outcome [8] | Potency [9] | activity change, negative = inhibition [10] -1.42% | Potency [11] | Potency [12] | Potency [13] | Potency [14] | Potency [15]
1.76%: max response [10, 20]
-1.06%: max response [10, 21]

CC(=O)NCCNc1cc(-c2ccccc2C(F)(F)F)ncn1
5.19%: max response [10, 20]
3.95%: max response [10, 21]
inactive: Potency [1] > 11.4 µM | activity change, negative = inhibition [2] 9.07% | activity change, negative = inhibition [4] 15.3% | activity, negative = inhibition [5] 6.62% | Potency [6] > 46 µM | Potency [7] > 46 µM | outcome [8] | Potency [9] | activity change, negative = inhibition [10] 0.0704% | Potency [11] | Potency [12] | Potency [13] | Potency [14] | Potency [15]
active: Potency [3] 25.1 µM

O=c1c(-c2ccc(Cl)cc2)nc2cnc(N3CCOCC3)nc2n1C[C@H]1CCCO1
inactive: Potency [1] > 11.4 µM | activity change, negative = inhibition [2] -9.09% | activity change, negative = inhibition [4] -5.22% | activity, negative = inhibition [5] -0.789% | Potency [6] > 9.22 µM | Potency [7] > 46 µM | outcome [8] | Potency [9] | activity change, negative = inhibition [10] -4.84% | Potency [11] | Potency [12] | Potency [13] | Potency [14] | Potency [15]
active: Potency [3] 2 µM
4.1%: max response [10, 20]
-3.15%: max response [10, 21]

Cc1cnc(CNc2ccnc(-c3ccccc3C(F)(F)F)n2)cn1
active: Potency [3] 15.8 µM
12.9%: max response [10, 20]
20.7%: max response [10, 21]
inactive: Potency [1] > 11.4 µM | activity change, negative = inhibition [2] 2.04% | activity change, negative = inhibition [4] 0.146% | activity, negative = inhibition [5] 2.4% | Potency [6] > 46 µM | Potency [7] > 46 µM | outcome [8] | Potency [9] | activity change, negative = inhibition [10] 8.15% | Potency [11] | Potency [12] | Potency [13] | Potency [14] | Potency [15]

COc1cccc(Cn2c(=O)c(-c3cn(C)c4ccccc34)nc3cnc(N4CCNCC4)nc32)c1
13.9%: max response [10, 20]
inactive: Potency [1] > 11.4 µM | Potency [6] > 9.22 µM | Potency [7] > 46 µM | Potency [9] | Potency [16] | activity change, negative = inhibition [10] 5.92% | Potency [11] | Potency [12] | Potency [13] | Potency [15] | Potency [17] | outcome [18] | Potency [19]
20.8%: max response [10, 21]
active: Potency [3] 15.8 µM | Potency [14] 14.1 µM
